The values that follow come from PubChem BioAssay (NCI).

What all share (experiment): NCI-60 one-dose screen, 48 h (100 = growth as untreated, 0 = no growth, -100 = all killed)
Conditions in all cases: 10 µM

Assay [1] relates to EKVX NSCLC.
In assay [2] the test system is SN12C renal.
For assay [3], the system named is UO-31 renal.
Assay [4] deals with TK-10 renal.
In assay [5] the test system is ACHN renal.
The test system of assay [6] is CAKI-1 renal.
The test system of assay [7] is A498 renal.
Assay [8] relates to CCRF-CEM leukemia.
Assay [9] concerns MOLT-4 leukemia.
The test system of assay [10] is SR leukemia.

About 83,000 compounds went through this panel and 20% of them were active in at least one assay; those are over-represented in the sample as a whole.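 Testing used 96-well plates and a 48-hour single-concentration exposure. Example: -40 means 40% of the starting cells died.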 Values without a mark were called inactive. Calls of active or inactive are those of the source. How the source made its calls: active means growth percent below 10; inactive means the rest.

In the case of `COc1ccc(/C(=C2\O[C@@H]([C@H]3COC(C)(C)O3)[C@H]3OC(C)(C)O[C@@H]23)c2cc(OC)c(OC)c(OC)c2)cc1O`, the growth in assay [1] is 90.2%; in [2], 57.7%; in [3], 49.1%; in [4], 109%; in assay [5] it was 44.7%; in assay [6] it was 93%. Besides, the growth is 63.3% in [7], 47.9% in assay [8], 59.9% in assay [9] and 25.4% in assay [10].

Regarding `COc1ccc(N=C2C(=Nc3ccc(OC)cc3)N(c3ccc(N(C)C)cc3)C(=S)N2c2ccc(OC)cc2)cc1`, the growth in assay [1] was 90.1%; in assay [2], 106%; in assay [3], 16.3%; in assay [4], 95.1%; in assay [5], 81.6%; in assay [6], 53.3%. The growth in assay [7] was 71.1%; in [8], 52%; in assay [9], 10.8%; in assay [10] it was 46.3%.

With `CCCCCCCCCCCCCCCCCCOCC(COCCOCC[N+]1(CCCCCC(=O)[O-])CCCC1)Oc1ncccn1` (stereo not given), the growth in assay [1] was 63.4%; in [2] it was 46.6%; in assay [3], 98.7%; in assay [4] it was 7.83% (active); in assay [5], 69.2%; in [6], 93.5%. The growth in [7] was 73.7%; in assay [8], 32.3%; in assay [9], 32.5%; in assay [10], 29.9%.

Regarding `Cc1ccc(NC(=O)CSc2nc3ccccc3c(=O)n2CCc2ccccc2)c(C(=O)O)c1`, the growth in assay [1] is 73.4%; in [2], 96.6%; in [3], 78.5%; in assay [4], 117%; in [5], 91.1%; in [6] it was 81.5%. For the same compound, in assay [7], the growth is 87%.

Consider `Cc1nc2ccc(CN(C)c3ccc(C(=O)N[C@@H](CCC(=O)O)C(=O)O)s3)cc2c(=O)[nH]1`, for which the growth in assay [1] is 72.9%; in assay [2], 47.7%; in assay [3], 39.9%; in [4], 48.6%; in assay [5] it was 34.1%; in assay [6] it was 28.5%. The growth in assay [7] is 21.5%; in assay [8] it was 33.1%; in [9] it was 26.2%.

As for `CCN(CC)CCOc1nc2ccccc2c2c1-c1ccc(OC)cc1C2=O`, the growth in [1] is 16%; in assay [2], 18.1%; in assay [3], -53.3% (active); in assay [4], -1.29% (active); in assay [5] it was -6.81% (active); in assay [6], -28.6% (active). Further, the growth in assay [7] is 39.9%; in [8] it was 4.01% (active); in assay [9], -2.16% (active); in assay [10], -8.96% (active).

With `O=C(Nc1nc2ccc(F)cc2s1)c1cc(-c2ccc(F)cc2)n2nc(-c3ccccc3)cc2n1`, the growth in assay [1] was 84.1%; in assay [2], 87.5%; in assay [3], 98.2%; in assay [4] it was 113%; in [5], 107%; in assay [6] it was 85.6%. Moreover, the growth is 124% in [7], 74.5% in assay [8], 99.7% in assay [9] and 35% in assay [10].

Regarding `O=C(Nc1ccncc1)C(=O)c1cn(S(=O)(=O)c2ccc(F)cc2)c2ccccc12`, the growth in assay [1] is 52.1%; in [2], 41.9%; in assay [3], 20.6%; in [4], 79%; in assay [5], 57.7%; in assay [6], 52.9%. Besides, the growth in assay [7] is 66.2%; in assay [8], 43.6%; in [9], 25.7%; in assay [10], 2.09% (active).

`C/C(=N\Nc1nc2ccccc2s1)c1ccncn1`: the growth in assay [1] was 22.7%; in [2], 46.7%; in assay [3], 19.8%; in [4], 50.6%; in assay [5] it was 12.6%; in assay [6] it was 29.9%. Further, the growth in assay [7] was 63.3%; in assay [8] it was 5.95% (active); in assay [9], 2.87% (active); in assay [10], 17.8%.

With `N#Cc1c(C#N)c(SSc2c(C#N)c(C#N)c(N)n2-c2ccccc2)n(-c2ccccc2)c1N`, the growth is 107% in assay [1]; 99.3% in assay [2]; 81.2% in [3]; 107% in [4]; 101% in [5]; 118% in assay [6]. Further, the growth is 92.1% in assay [7], 126% in [8], 106% in assay [9] and 106% in assay [10].

On to `Nc1nccc(Nc2ccccc2)n1`, for which the growth is 107% in [1]; 119% in [2]; 94.7% in assay [3]; 122% in assay [4]; 100% in assay [5]; 118% in assay [6]. Also, the growth in assay [7] was 97.3%; in [8], 89.8%; in assay [9], 96.3%; in [10], 102%.

Turning to `CCCCN(CCCC)CCCCCCCCC(O)c1cc2ccccc2c2ccccc12` (stereo not given), the growth in [1] was 60.4%; in assay [2], 64.9%; in assay [3], 52.3%; in [4] it was 79%; in assay [5], 59.9%; in [6], 71.9%. Also, the growth in assay [7] is 46%; in assay [8], 37.4%; in [9], 39%.

With `CN(C)CCN1C(=O)c2cccc3cc(N)cc(c23)C1=O`, the growth in assay [1] was 45.2%; in assay [2], 30.9%; in assay [3] it was -26.8% (active); in assay [4] it was 32.9%; in assay [5] it was -30.3% (active); in assay [6], 3% (active). The growth is 41.8% in assay [7], 13.6% in assay [8], -2.12% (active) in [9] and 8.08% (active) in [10].

On to `COc1ccc2c(c1)C(=O)c1c-2c(OCCN(C)C)nc2cc(OC)c(OC)cc12`, for which the growth in [1] was 93.9%; in assay [2], 51.9%; in [3], 46.8%; in assay [4] it was 64.2%; in assay [5], 38.3%; in assay [6], 81%. The growth is 102% in assay [7], 28.2% in assay [8], 11.6% in assay [9] and 1.83% (active) in assay [10].
